Inconclusive results are not listed. A call without a number means that no potency is given here. The source made the active and inactive calls. Calls come from the whole dose curve; as a rule, active = well fitted cell-killing curve with a large enough effect in the repeat runs; inconclusive = weak or mixed curves, or effect the other way; inactive = flat fitted curve, though single readings scatter.

The experiment in a line: qHTS assay to identify small molecule agonists of the constitutive androstane receptor (CAR) signaling pathway - cell viability counter screen (AID 1224836). Note: nearly all actives have a fitted effect of over 45% in size. The conditions noted are these: HepG2-CYP2B6-hCAR viability, CellTiter-Fluor, 23 h, PK11195 added to every well; series mostly up to 92.4 µM. The text has this:
U.S. Tox21 Program National Center for Advancing Translational Sciences [NCATS] NIH Chemical Genomics Center [NCGC] U.S. Environmental Protection Agency [EPA] National Institutes of Environmental Health Sciences [NIEHS] National Toxicology Program [NTP] U.S. Food and Drug Administration [FDA] Tox21 Assay Overview: The constitutive androstane receptor (CAR) is a nuclear receptor which regulates multiple drug metabolizing enzymes (DMEs) and transporters. Activating CAR will generally increase the transcription and subsequent translation of CYP2B6 and CYP3A4. These two DMEs represent about 50% of the drug metabolizing potential in the body. […] Recently, there have also been studies performed indicating CARs role in energy metabolism and cancer therapy. Therefore, inducing CARs activity could have a potential effect on diabetes and cancer. Identifying environmental toxins and compounds which modulate CAR, through the use of the Tox21 10K compound collection, will be an important step in determining the toxicity and potential therapeutic effects these factors will have on the human body. To differentiate true CAR agonists from cytotoxic substances, the assay is multiplexed with a cell viability assay.
Tox21 Assay Protocol Summary: A double-stable (hCAR and CYP2B6-2.2kb) transfected cell line, derived from human hepatoma (HepG2) cells, was utilized for the duration of the quantitative high-throughput screens. The HepG2-CYP2B6-hCAR cells were dispensed at 2500 cells/4 uL/well in 1536-well white solid bottom plates using a Multidrop Combi. After the assay plates were incubated at 37 C/5% CO2 for 4 hrs, 23 nL of compounds at 15 concentrations (from 5-48 columns) or positive control (from 1 to 4 columns) were transferred to the assay plates using a Pintool station. One uL of PK11195 (final concentration = 0.75 uM) was added, using a Flying Reagent Dispenser, inside each well. After a 23 hr incubation period at 37 C/5% CO2, 1 uL of CellTiter-Fluor reagent was added into each well of the assay plates using a Flying Reagent Dispenser. The fluorescence intensity in the plates was then measured using a ViewLux plate reader.
Background: In qHTS, concentration-response curves come from the screen itself.
For `O=C/C=C/c1ccccc1`, the Potency entry was “inactive”.

Turning to `ClC(Cl)c1ccccc1`, the Potency entry is “inactive”.

Regarding `Cl/C=C/Cl`, the Potency entry was “inactive”.

Consider `O=C(O)C1C(C(=O)O)C2(Cl)C(Cl)=C(Cl)C1(Cl)C2(Cl)Cl` (stereo not given), for which the Potency entry is “inactive”.

Turning to `Cc1cccc(N)c1`, the Potency entry is “inactive”.

For the molecule `CN(C)C(=O)Cl`, the Potency result was “inactive”.

With `CN(C)CCC#N`, the Potency result was “inactive”.

With `c1ccc2c(c1)CCCC2`, the Potency result is “inactive”.

On to `CCNc1nc(Cl)nc(NC(C)C)n1`, for which the Potency result is “inactive”.

`OCCCCO`: the Potency result is “inactive”.

For `NNc1ccccc1`, the Potency entry is “inactive”.

With `COP(=S)(OC)Oc1ccc(SC)c(C)c1`, the Potency result was “inactive”.

In the case of `CCCOC(=O)c1ccccc1C(=O)OCCC`, the Potency result is “inactive”.

With `CNC(=O)O/N=C/C(C)(C)S(C)=O` (stereo not given), the Potency result was “inactive”.

In the case of `CCSC(=O)N1CCCCCC1`, the Potency entry is “inactive”.

In the case of `COP(=S)(OC)SCN1C(=O)c2ccccc2C1=O`, the Potency result was “inactive”.

On to `CCCCC(CC)C(=O)Cl` (stereo not given), for which the Potency result is “inactive”.

With `N#CN=C(N)N`, the Potency result is “inactive”.

For the molecule `COc1nc(NC(C)C)nc(NC(C)C)n1`, the Potency entry was “inactive”.

Take `C=C(C)C(=O)OCC(CC)CCCC` (stereo not given): the Potency entry is “inactive”.

On to `CNc1cnn(-c2cccc(C(F)(F)F)c2)c(=O)c1Cl`, for which the Potency result is “inactive”.

Take `ClCCOCCCl`: the Potency entry was “inactive”.

For the molecule `CC(C)(C)C(=O)CCl`, the Potency entry is “inactive”.

As to `[N-]=[N+]=CC(=O)OC[C@H](N)C(=O)O`, the Potency entry is “inactive”.

Turning to `O=C(O)c1cc(Oc2ccc(C(F)(F)F)cc2Cl)ccc1[N+](=O)[O-]`, the Potency result is “inactive”.

On to `CSc1nnc(C(C)(C)C)c(=O)n1N`, for which the Potency result was “inactive”.

Regarding `O=[N+]([O-])c1ccc(Cl)c(Cl)c1`, the Potency result is “inactive”.

Take `C=CC#N`: the Potency entry was “inactive”.

For `OC[C@@H](O)[C@H]1O[C@@H]2O[C@H](C(Cl)(Cl)Cl)O[C@@H]2[C@H]1O`, the Potency result is “inactive”.

In the case of `Cc1ccc(N=C=O)cc1N=C=O`, the Potency entry is “inactive”.

Take `C[C@H]1C(=O)O[C@@H]2CCN3CC=C(COC(=O)[C@](C)(O)[C@]1(C)O)[C@H]23`: the Potency result was “inactive”.

As to `O=S(=O)(O)OOS(=O)(=O)O`, the Potency result was “inactive”.

Consider `C=CC(=O)OCC(CC)CCCC` (stereo not given), for which the Potency result was “inactive”.

As for `OCC(O)CCl` (stereo not given), the Potency result was “inactive”.

`Cc1cccc(C)c1N`: the Potency entry was “inactive”.

With `CNC(=O)O/N=C/C(C)(C)S(C)(=O)=O`, the Potency entry is “inactive”.

For the molecule `CCCCCCCCCCCCCCCCCC(=O)O`, the Potency result was “inactive”.

As for `CCOC(=O)CC(SP(=O)(OC)OC)C(=O)OCC` (stereo not given), the Potency result is “inactive”.

Turning to `CC(=O)C1CCOC1=O` (stereo not given), the Potency entry was “inactive”.

For `COC(C)(C)CCCC(C)C/C=C/C(C)=C/C(=O)OC(C)C` (stereo not given), the Potency result is “inactive”.
